The results in this text go back to PubChem BioAssay AID624351 (Southern Research Specialized Biocontainment Screening …, 2012).

In all, about 2,400 compounds went through this assay and about 1,400 (58%) were called active. So high a share suggests a set chosen from earlier hits. This is one part of the list. Values without a mark were called inactive.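 How the source made its calls: active means inhibition of 30% or more at any tested dose; inconclusive means primary hits over the limit that were never retested; inactive means the rest.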

The nature of the assay: ADP Hunter readout inhibition without MgcRacGAP – biochemical, coupled enzyme counter-screen, artefact control for MgcRacGAP inhibitor project, dose response (AID 624351).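 Further: signal is the ADP detection kit reading of free GDP without any GAP enzyme.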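 On inhibition: 0% = median positive control wells and 100% = median negative control wells.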 To be noted: fluorescence, no MgcRacGAP; series mostly up to 80 µM. A general note: The purpose of a counterscreen is to sort out artefacts and off-target activity.
What is called IC50 is the concentration that inhibits the measured activity by half. Regarding `O=C(O)CCCN1C(=O)/C(=C\c2ccco2)SC1=S`, the IC50 entry is “inactive”.
Turning to `O=C(CNCc1ccco1)Nc1cccc(S(=O)(=O)N2CCCCC2)c1`, the IC50 entry was “inactive”.
As for `O=C(O)c1c2c(nc3ccccc13)/C(=C/c1ccc(O)cc1)CCC2`, the IC50 was 60.2 µM (active).
Turning to `Oc1ccc(/C=N/N=C/c2ccc(O)cc2)cc1`, the IC50 was 84 µM (active).
For the compound `CCN(CCNCC(O)COc1ccccc1C(C)C)c1cccc(C)c1` (stereo unspecified), the IC50 entry is “inactive”.
The same measure, in the same setting: the figure for `Cc1cs/c(=N\N=C\c2ccc(O)cc2)n1Cc1ccco1` is 25.9 µM (active); for `O=C(c1ccc(F)cc1)N1CCN(C2CCCCC2)CC1` it is “inactive”.
Still for that read-out and setting: the result for `Oc1ccc(-c2cn3c(n2)SCC3)cc1` reads 19.5 µM (active).
Turning to `CCN(CC)c1ccc(NC(=O)COC(=O)Cc2ccsc2)cc1`, the IC50 is 42.9 µM (active).
Same read-out and setting: the result for `CN(C)C=NC1=NN(c2cccc(C(F)(F)F)c2)CC1` reads 39.3 µM (active); that for `COCCCNc1nc(=S)[nH]c2cc(OC)c(OC)cc12`, 74.1 µM (active); that for `COc1ccc(CN2CCN(C(=O)CC(C)C)CC2)cc1OC`, “inactive”.
On the same count and under the same terms, the result for `COc1cc(NC(=O)COC(=O)/C=C/c2ccc(O)c(OC)c2)cc(OC)c1` reads 36.1 µM (active).
Same read-out and setting: the figure for `CSCCOC(=O)C1=C(C)Nc2ccc(C)cc2S1` is 35.6 µM (active); for `COc1ccccc1Nc1n[nH]c(=S)s1` it is 46.8 µM (active); for `CN(C)c1ccc(N=C/C=C2/N(C)c3ccccc3C2(C)C)cc1` it is 20.6 µM (active).
Turning to `Nc1nc2c(s1)CCc1ccccc1-2`, the half-maximal inhibitory concentration (IC50) was 48.5 µM (active).
Take `CCOc1c(Cl)cc(CNc2ccc(N3CCCC3)cc2)cc1OC`: the inhibition was -9.27% [at 5 µM].
For the compound `CC1(C)OC(=O)C(=Cc2ccc(-c3ccc(S(N)(=O)=O)cc3)o2)C(=O)O1`, the IC50 result was “inactive”.
As for `O=C1c2ccccc2C(=O)C1c1ccc(O)cc1`, the concentration for half-maximal inhibition (IC50) was 81.3 µM (active).
For `COc1ccc(C(C#N)=C2C=CC(=NO)C=C2)cc1`, the IC50 is 57.4 µM (active).
With `Cc1ccccc1C(OCC(O)CN1CCN(CCO)CC1)c1ccccc1` (stereo unspecified), the IC50 entry was “inactive”.
Turning to `CCN(CC)CCNCC(=O)Nc1ccc(Oc2ccccc2)cc1`, the IC50 entry is “inactive”.
The same measure, in the same setting: the result for `CCOC(=O)c1c(C)n(-c2ccc(C)cc2)c2ccc(OCC(O)CNCC3CCCO3)cc12` (stereo unspecified) reads “inactive”; that for `COc1cc2c(CCNC(C)=O)c[nH]c2cc1O`, 50.7 µM (active); that for `CCC(C)N1CCN(C(=O)c2cccs2)CC1` (stereo unspecified), “inactive”.
For `N#CC1(Nc2ccc(-c3ccc(NC4(C#N)CCCC4)cc3)cc2)CCCC1`, the IC50 was 11.6 µM (active).
`O=C(CN1CCN(C2CCCCC2)CC1)Nc1ccccc1-c1ccccc1`: the IC50 result was “inactive”.
On to `O=C1/C(=C\c2ccccc2)CN(C(=O)CCN2CCCCC2)C/C1=C/c1ccccc1`, for which the IC50 result was “inactive”.
Turning to `COc1ccc(/C=N/Nc2nc3ccccc3[nH]2)cc1OC`, the half-maximal inhibitory concentration (IC50) is 73.8 µM (active).
On the same count and under the same terms, the entry for `O=C(c1cccc(F)c1)N1CCN(C2CCCCC2)CC1` is “inactive”; for `O=C(CN1CCCCC1)Nc1ccc(N2CCCCCC2)cc1` it is “inactive”. Take `Cc1ccc(C)c(OCC(O)CN2CCC(C)CC2)c1C` (stereo unspecified): the IC50 result was “inactive”.
With `Oc1ccc(/C=N/Nc2ncc(Cl)cc2Cl)cc1`, the half-maximal inhibitory concentration (IC50) was 21.5 µM (active).
Same read-out and setting: the result for `COc1ccc(NC(C)c2cc(Cl)ccc2O)cc1` (stereo unspecified) reads 61.5 µM (active); that for `O=c1oc2ccccc2cc1-c1csc(Nc2ccc(O)cc2)n1`, 58 µM (active).
As a reminder, the inhibition is the relative decrease from the control value, in per cent.
In the case of `O=c1[nH]c2ccccc2n2c(=S)[nH]nc12`, the half-maximal inhibitory concentration (IC50) is 78.8 µM (active).
For `Oc1ccc2ccccc2c1Br`, the 50% inhibitory concentration (IC50) was 15.8 µM (active).
Regarding `C[n+]1c(-c2ccc(C=NNC(=O)c3ccc(C(=O)NN=Cc4ccc(-c5cn6ccccc6[n+]5C)cc4)cc3)cc2)cn2ccccc21`, the IC50 entry is “inactive”.
Same read-out and setting: the result for `CCN(CC(=O)Nc1cc(Cl)ccc1OC)CC(=O)NC1CCS(=O)(=O)C1` (stereo unspecified) reads “inactive”; that for `CCOc1cc(N2CCOCC2)c(OCC)cc1NC(=O)c1ccc(C)s1`, 65.1 µM (active).
The same measure, in the same setting: the result for `O=C1c2cccc(NCCCNCCO)c2C(=O)c2cccc(NCCCNCCO)c21` reads “inactive”; that for `NS(=O)(=O)c1ccc(CCNCC(=O)N2CCC(Cc3ccccc3)CC2)cc1`, “inactive”.
The same measure, in the same setting: the result for `COc1cccc(CN2CCN(C(=O)c3ccco3)CC2)c1OC` reads “inactive”; that for `COc1cc(-c2nc3ccc(C)cn3c2Nc2ccc3c(c2)OCCO3)ccc1O`, 34.4 µM (active); that for `COC1=C(Br)C(=O)c2nc(C)ccc2C1=O`, “inactive”.
Take `O=C(CN1CCCCCC1)NN(Cc1ccccc1)c1ccccc1`: the IC50 entry was “inactive”.
As for `COc1ccc(CN2CCN(Cc3ccc(C(F)(F)F)cc3)CC2)cc1`, the IC50 result was “inactive”.
The same measure, in the same setting: the result for `COc1ccccc1CNCC(=O)Nc1ccc(N(C)C)cc1` reads 63.3 µM (active); that for `COc1cccc(/C=N/n2c(-c3n[nH]c4c3CCC4)n[nH]c2=S)c1O`, 54.6 µM (active).
Take `Cc1[nH]n(-c2ccccc2)c(=O)c1/C=N/N(C)c1ccccc1`: the IC50 was 15 µM (active).
The same measure, in the same setting: the result for `CCOc1cc(/C=C2/N=C(C)C(C(=O)OC)=C2O)ccc1O` reads 29.6 µM (active); that for `Nc1ccc(N2CCCCC2)c(Cl)c1`, 37.9 µM (active); that for `COc1ccc(NC(=O)/C(Cl)=C(/Cl)S(=O)Cc2ccc(Cl)cc2)cn1` (stereo unspecified), “inactive”.
With `CCN(c1ccccc1)S(=O)(=O)c1ccc(Cl)c(NC(=O)CN(C)C2CCN(C)CC2)c1`, the IC50 result was “inactive”.
On to `CCN(CC)CCOCCOc1ccc(Cl)c2ccccc12`, for which the IC50 result was “inactive”.
Take `Oc1ccc(Nc2ncnc3ccccc23)cc1`: the IC50 was 15.8 µM (active).
Still for that read-out and setting: the result for `CCOC(=O)Nc1ccc(OC(=O)Oc2ccc(NC(=O)OCC)cc2)cc1` reads 41.3 µM (active); that for `O=c1c2ccccc2sn1-c1ccc(F)cc1`, “inactive”; that for `Cc1cnc(C(=O)Oc2ccc(-c3ccccc3)cc2)cn1`, “inactive”.
Consider `O=C(/C(=C/c1ccccc1)n1cncn1)c1ccc(Cl)cc1Cl`, for which the IC50 entry was “inactive”.
Regarding `Nc1c(/C=C2/C=CC(=O)C(O)=C2)c(=O)nc2sc(CC(=O)N3CCOCC3)nn12`, the half-inhibitory concentration (IC50) was 67.8 µM (active).
On the same count and under the same terms, the figure for `CN1/C(=C\C=N\NC(=O)c2ccc(O)cc2)C(C)(C)c2ccccc21` is 74.4 µM (active).
For the compound `Cc1ccccc1CN(C)CCc1ccccn1`, the IC50 entry was “inactive”.
In the case of `Cc1ccc(C)c(S(=O)(=O)N2CCN(CC(=O)N3CCc4ccccc4C3)CC2)c1`, the IC50 entry is “inactive”.
Regarding `COc1cc(/C=N/N=C2/NC(=O)C(c3ccccc3)S2)ccc1O` (stereo unspecified), the 50% inhibitory concentration (IC50) is 41.6 µM (active).
Still for that read-out and setting: the figure for `COc1cc(C2C(=O)c3ccccc3C2=O)ccc1O` is 20.4 µM (active); for `CCOCCCNC(=O)/C(C#N)=C/c1ccc([N+](=O)[O-])o1` it is “inactive”.
In the case of `NCC[C@H](O)C(=O)N[C@@H]1C[C@H](N)[C@@H](O[C@H]2O[C@H](CN)[C@@H](O)[C@H](O)[C@H]2O)[C@H](O)[C@H]1O[C@H]1O[C@H](CO)[C@@H](O)[C@H](N)[C@H]1O`, the IC50 result is “inactive”.
Take `CCN(CC)CCCNCC(=O)Nc1cc(C)on1`: the IC50 entry is “inactive”.
On the same count and under the same terms, the result for `CN(C)c1ccc(C=Cc2cnccn2)cc1` reads 53 µM (active).
